From PubChem BioAssay (NCI) come the findings set out here.

What all share (test): NCI-60 one-dose screen, 48 h (100 = growth as untreated, 0 = no growth, -100 = all killed)
Holding throughout (conditions): 10 µM unless noted

In assay [1] the test system is NCI-H226 lung.
The test system of assay [2] is NCI-H322M lung.
The subject of assay [3] is HOP-62 NSCLC.
Assay [4] concerns HOP-92 NSCLC.
Assay [5] relates to NCI-H522 lung.
For assay [6], the system named is A549/ATCC NSCLC.
Assay [7] deals with 786-0 renal.
The test system of assay [8] is COLO 205 colon.
Assay [9] concerns K-562 leukemia.
The test system of assay [10] is MALME-3M melanoma.
Assay [11] has as its system MDA-MB-231 breast.
Assay [12] has as its system RXF 393 renal.
For assay [13], the system named is SF-268 CNS.
Assay [14] has as its system SF-295 CNS.
In assay [15] the test system is SF-539 CNS.
Assay [16] concerns UACC-257 melanoma.
Assay [17] relates to M14 melanoma.
The subject of assay [18] is NCI-H460 lung.
Assay [19] concerns DU-145 prostate.

This is part of a sample that, as a whole, favours compounds with a hit. Of some 83,000 tested, about 20% had one in any assay.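 Each cell line was grown in a 96-well plate and treated with one concentration of compound for 48 hours. Values below 10 were considered active.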 Unmarked numbers belong to inactive results. Calls of active or inactive are those of the source.

As to `O=C1C=C(c2ccccc2)C(O)(c2ccccc2)C1` (stereo not drawn), the growth in assay [1] was 101%; in [2] it was 106%; in [3] it was 101%; in [4] it was 163%; in assay [5] it was 94%; in [6], 93.4%. Moreover, the growth is 99.1% in [7]; 104% in [8]; 86.6% in assay [9]; 108% in assay [10]; 92.5% in assay [11]; 115% in assay [12]. Moreover, the growth is 103% in assay [13]; 94.1% in [14]; 104% in assay [15]; 97.7% in [16]; 95.5% in assay [17].
For the compound `CC(=O)NC(O)C(Cl)Cl` (stereo not drawn), the growth in [1] was 102%; in assay [2], 98.4%; in assay [3], 95.6%; in [18] it was 106%; in assay [4], 94.9%; in [5] it was 94%. For the same compound, the growth is 102% in assay [6]; 112% in assay [7]; 98.9% in [8]; 99.2% in [19]; 84.3% in assay [9]; 96.7% in [10]. The growth was 113% in [12]; 95% in [13]; 93.6% in assay [14]; 90.6% in assay [15]; 107% in assay [16]; 110% in assay [17].
`CCOC(=O)C(COS(C)(=O)=O)(COS(C)(=O)=O)C(=O)OCC`: the growth was 105% in assay [1]; 101% in assay [2]; 98.1% in [3]; 109% in assay [18]; 86% in [4]; 96% in assay [5]. Further, the growth in assay [6] is 105%; in assay [7], 108%; in [8], 107%; in assay [9], 101%; in assay [10], 122%; in assay [11], 109%. For the same compound, the growth in assay [12] was 112%; in [13], 99%; in assay [14], 111%; in assay [15], 112%; in assay [16], 105%; in assay [17] it was 104%.
As to `Cn1c(=O)c2[nH]c(CCCCC(=O)O)nc2n(C)c1=O`, the growth was 118% in assay [1]; 101% in assay [2]; 108% in [3]; 116% in assay [18]; 88.9% in assay [4]; 96.2% in [5]. Also, the growth was 103% in assay [6]; 114% in assay [7]; 103% in assay [8]; 110% in [19]; 109% in assay [9]; 115% in assay [10]. For the same compound, the growth is 110% in assay [11]; 127% in assay [12]; 99.2% in assay [13]; 123% in assay [14]; 106% in assay [15]; 103% in assay [16]. Further, the growth in assay [17] is 111%.
Take `Oc1ccc(CCC2CCNc3ccccc32)cc1` (stereo not drawn): the growth in assay [1] was 62.8%; in assay [2] it was 91.1%; in assay [3], 75.8%; in assay [4], 49.3%; in assay [5], 68.8%; in assay [6], 52.1%. In addition, the growth in assay [7] is 82.2%; in assay [8], 93.4%; in [19] it was 93.4%; in [9], 69.7%; in assay [10], 98.8%; in [11], 86.2%. Moreover, the growth in assay [12] is 81.5%; in assay [13], 83.1%; in assay [14] it was 75.2%; in assay [15], 75.7%; in [17], 89.4%.
For `Nc1cc(N)ncn1`, the growth in assay [1] was 93.9%; in assay [2], 103%; in assay [3] it was 112%; in assay [18], 107%; in assay [4], 96%; in [5], 104%. Further, the growth in [6] is 103%; in assay [7], 104%; in assay [8], 104%; in [19], 110%; in assay [9], 91.3%; in assay [10], 106%. Further, the growth is 96.1% in assay [11]; 102% in assay [13]; 104% in assay [14]; 99.2% in [15]; 112% in assay [16]; 97.2% in assay [17].
As for `Cc1cc2c3ccc(C)[n+](C)c3ccc2n1C`, the growth is 80.9% in [1]; 99.5% in assay [2]; 33.8% in [3]; 61.7% in assay [18]; 44.4% in assay [4]; 49.7% in [5]. Moreover, the growth is -0.921% (active) in assay [6]; 53.4% in assay [7]; 10.7% in assay [8]; 46.7% in [19]; 46.9% in assay [10]; 33.6% in assay [11]. Moreover, the growth in assay [12] is 61.6%; in [13] it was 19%; in [14], 26.4%; in assay [15], 67.5%; in assay [16], 32.2%; in assay [17] it was 92.7%.
Turning to `COc1cc(-c2ccc(NC(=O)CC(C)=O)c(OC)c2)ccc1NC(=O)CC(C)=O`, the growth in [1] is 91.4%; in assay [2] it was 102%; in assay [3], 98%; in [18], 109%; in assay [4], 98.2%; in assay [5], 95.5%. Further, the growth was 88.5% in assay [6]; 105% in assay [7]; 115% in assay [8]; 111% in [19]; 98% in assay [9]; 97.3% in [10]. The growth in assay [11] was 101%; in [12] it was 113%; in assay [13], 107%; in assay [14] it was 101%; in assay [15], 97.6%; in assay [16], 89.3%. Further, in assay [17], the growth was 104%.
For the compound `CSCC[C@@H]1C(=O)N(C)[C@H](C(C)(C)C)N1C(=O)c1ccccc1`, the growth in [1] was 102%; in assay [2], 97.6%; in assay [3], 103%; in assay [18] it was 112%; in assay [4], 108%; in assay [5] it was 107%. The growth was 101% in assay [6]; 106% in assay [7]; 113% in assay [8]; 106% in [19]; 114% in [9]; 111% in [11]. Further, the growth in assay [12] was 111%; in assay [13], 94.8%; in assay [14], 108%; in assay [15], 107%; in assay [16], 100%; in assay [17] it was 105%.
With `OCc1cccnc1`, the growth in assay [1] was 103%; in assay [2] it was 106%; in [3], 99.8%; in assay [4], 98.4%; in [6], 92.2%; in [7], 107%. The growth in assay [8] is 107%; in assay [19], 111%; in assay [9], 117%; in assay [10], 121%; in assay [11] it was 103%; in assay [12], 112%. In addition, the growth in assay [13] is 97.7%; in assay [14], 99%; in assay [15], 95.3%; in assay [16], 91.2%; in assay [17], 98.2%.
For `O=C(OCC1CCCO1)c1ccc([N+](=O)[O-])cc1` (stereo not drawn), the growth was 92.5% in assay [1]; 100% in [2]; 92.6% in assay [3]; 95.5% in [18]; 91.8% in assay [4]; 94.2% in assay [5]. For the same compound, the growth was 90.9% in assay [6]; 91% in assay [7]; 103% in assay [8]; 113% in assay [19]; 111% in assay [9]; 106% in assay [10]. Also, the growth was 106% in assay [11]; 102% in assay [12]; 106% in assay [13]; 102% in [14]; 102% in [15]; 85.5% in [16]. For the same compound, the growth in assay [17] is 101%.
Take `CC(C)NC(=O)OCc1c(COC(=O)NC(C)C)c(-c2ccc(Cl)cc2)n2c1CCC2`: the growth in [1] is 63%; in assay [2] it was 62.8%; in assay [3], 46.4%; in [18], 24.6%; in [4], 26.2%; in assay [5], 51.2%. Besides, the growth is 66.5% in assay [6]; 36.4% in assay [7]; 57.2% in assay [8]; 15% in [19]; 58.4% in assay [9]; 59.3% in assay [10]. The growth in assay [11] is 65.8%; in [13] it was 31%; in assay [14], 20.8%; in assay [15], 16.3%; in assay [16], 88.8%; in [17], 33.2%.
With `CCOc1ccc(C(=O)NCC(C)C)cc1`, the growth in [1] is 104%; in assay [2], 101%; in [3] it was 95.8%; in assay [18], 103%; in [4], 103%; in assay [5], 97.8%. Besides, the growth in assay [6] was 108%; in assay [7], 97.6%; in assay [8], 101%; in [19], 110%; in assay [9] it was 102%; in assay [10] it was 101%. Moreover, the growth in assay [11] is 93.2%; in [12], 108%; in [13] it was 102%; in assay [14], 99.5%; in assay [15], 94.4%; in assay [16], 110%. Moreover, the growth in assay [17] was 97%.
For the compound `O=C(O)c1ccc([N+](=O)[O-])cc1S(=O)(=O)O`, the growth is 104% in assay [1]; 113% in assay [2]; 107% in assay [3]; 105% in [18]; 119% in assay [4]; 101% in [5]. The growth in assay [6] is 97.2%; in assay [7], 102%; in assay [8] it was 112%; in assay [19], 104%; in [9], 107%; in assay [10] it was 108%. The growth in [12] was 114%; in assay [13], 98%; in [14], 102%; in [15] it was 107%; in assay [16], 100%; in [17], 108%.
